Source: PubChem BioAssay (NCATS)
Results filed as inconclusive are left out. A call without a number means that no potency is given here. Active and inactive are the calls of the source. Calls follow the shape of the dose curve; as a rule, active = well fitted curve in the direction sought with a large enough effect; inconclusive = small, poorly fitted or top-dose-only effect, or another doubt; inactive = no such curve, though single readings can be large; an effect the other way counts as inactive or inconclusive.

Assays:
[1] = target: Aldehyde dehydrogenase, mitochondrial (Homo sapiens) (UniProt P05091); experiment: qHTS for Inhibitors of the Aldehyde Dehydrogenase Family (ALDH2) Primary screen (AID 2061308); also: nearly all actives have a fitted effect of over 55% in size
[2] = target: Retinaldehyde dehydrogenase 3 (Homo sapiens) (UniProt P47895); experiment: qHTS for Inhibitors of the Aldehyde Dehydrogenase Family (ALDH1A3) Primary screen (AID 2061315)

| SMILES | Potency [1] | Potency [2] |
| --- | --- | --- |
| O=C(Nc1nnc(COc2ccc(Cl)cc2)s1)c1cccs1 | inactive | inactive |
| COc1c2c(c(C)c3c1C(=O)OC3)OC1(C)CC(O)C3(O)C(C)(C)OC(=O)CCC3(C)C1C2 (stereo unspecified) | inactive | inactive |
| NC(=O)C1CCN(c2nc(-c3ccccc3)cs2)CC1 | inactive | inactive |
| Fc1ccc(Nc2nc(-c3ccncc3Cl)nc3ccccc23)cc1F | inactive | inactive |
| CCCn1c(C)nc2c(NCc3ccccc3)nc(C)nc21 | inactive | inactive |
| O=C(Nc1nc(-c2ccccc2)cs1)c1ccccc1[N+](=O)[O-] | inactive | inactive |
| O=C(O)c1ccnc2c(O)cccc12 | inactive | inactive |
| Cc1nc(CCN(C)c2ncnc3ccc(-c4ccc5c(c4)OCO5)cc23)cs1 | inactive | inactive |
| COc1ccc2[nH]c(=O)c3c(c2c1)OC(C)(C)C=C3 | inactive | inactive |
| Cc1cc(NC(=O)c2csc(NC(=O)Cc3ccc(Cl)c(Cl)c3)n2)no1 | inactive | inactive |
| Cn1c2cc(C#N)sc2c2cnn(Cc3ccccc3F)c(=O)c21 | inactive | inactive |
| O=S(=O)(Cc1ccc(Cl)c(Cl)c1)Nc1nnc(-c2ccncc2)s1 | inactive | inactive |
| CC1CCC2C(C)(C)C(O)CCC2(C)C12Cc1c(O)cc3c(c1O2)CN(C(CCCN=C(N)N)C(=O)O)C3=O (stereo unspecified) | inactive | inactive |
| CC(C)Oc1cccc(-c2ccnc(N3CCC(C(N)=O)CC3)n2)c1 | inactive | inactive |
| COc1ccccc1S(=O)(=O)Nc1ccc2c(c1)CN(C)C(=O)N2 | inactive | inactive |
| O=C1c2ccccc2NC(c2ccccc2O)N1Cc1ccccc1 (stereo unspecified) | inactive | inactive |
| OCc1cn(Cc2ccc(O)c3ncccc23)cn1 | inactive | inactive |
| CC(C)C[C@H](C(=O)O)c1cc(-c2ccc(C(F)(F)F)cc2)cc(-c2ccc(C(F)(F)F)cc2)c1 | inactive | inactive |
| Cc1ccc(-c2csc(NC(=O)c3ccccc3NS(=O)(=O)c3ccc(C)cc3)n2)cc1 | inactive | inactive |

| SMILES | Potency [1] | Potency [2] |
| --- | --- | --- |
| O=C(Cc1nnc(CNC(=O)c2ccccc2)o1)Nc1cc(C(F)(F)F)ccc1Cl | inactive | inactive |
| O=C(NC1CCCc2c1cnn2-c1ccc(F)cc1F)c1cccc(=O)[nH]1 (stereo unspecified) | inactive | inactive |
| CC(Nc1nc(-c2ccccc2C(F)(F)F)nc2ccccc12)c1ccc(-c2ccncc2)cc1 (stereo unspecified) | inactive | inactive |
| CCOc1ccc(CCNC(=O)c2ccnn2Cc2cccc(C)c2)cc1OCC | inactive | inactive |
| Clc1ccc2ncc(-c3cccc(NC4CCNCC4)n3)n2c1 | inactive | inactive |
| O=C(CNC(=O)c1ccc(Cl)cc1)OC(C(=O)Nc1cc(C(F)(F)F)ccc1Cl)c1ccccc1 (stereo unspecified) | inactive | inactive |
| Cc1ccc(S(=O)(=O)Nc2cnccc2C(=O)Nc2ccc(S(=O)(=O)Nc3nccs3)cc2)cc1 | inactive | inactive |
| OCC#CCSc1nnc(-c2cccc3ccccc23)o1 | inactive | inactive |
| CCOC(=O)C1CCN(C(=O)C2(NC(=O)Nc3ccccc3Cl)CCCCC2)CC1 | inactive | inactive |
| Cc1cc2c(s1)c(C#N)c(C(=O)NCc1ccccc1F)n2C | inactive | inactive |
| C=C(CCC1=C(C)[C@H]2[C@H](CC3[C@@H]4CC=C5C[C@@H](O)C[C@@H](O)[C@]5(C)C4[C@H](O)C[C@@]32C)O1)CO[C@@H]1O[C@H](CO)[C@@H](O)[C@H](O)[C@H]1O (stereo partly specified) | inactive | inactive |
| Cc1cccc(-c2ccc3ncnc(NCc4cccs4)c3c2)c1 | inactive | inactive |
| C=C1C(=O)O[C@@H]2C[C@]3(C)[C@@H](CCC(C)O)[C@@H]3C[C@H]12 (stereo partly specified) | inactive | inactive |
| C/C=C1\[C@H](O[C@@H]2O[C@H](CO)[C@@H](O)[C@H](O)[C@H]2O)OC=C(C(=O)OCCc2ccc(O)cc2)[C@H]1CC(=O)OCCc1ccc(O)cc1 | inactive | inactive |
| Cc1cnc(-c2ccccc2C(C)C)nc1NCC1CCN(c2cccnc2)CC1 | inactive | inactive |
| CC(C)(C)OC(=O)NCCOCCOCCOc1cccc(-n2ncc3c2CCCC3NC(=O)c2ccccn2)c1 (stereo unspecified) | inactive | inactive |
| Cc1nc(NC2CCCCC2)c2nc(-c3ccccc3)n(C(C)CN(C)C)c2n1 (stereo unspecified) | inactive | inactive |
| N=c1c2c(ncn1CCN1CCOCC1)Oc1ccc3ccccc3c1C2c1ccccc1 (stereo unspecified) | inactive | inactive |
| CN1CCN(c2cc(-c3nc(Nc4ccc(F)c(F)c4)c4ccccc4n3)ccn2)CC1 | inactive | inactive |
